High-throughput results deposited in PubChem BioAssay by National Center for Advancing Translational Sciences (NCATS).
Pf growth 96h: P. falciparum growth inhibition at 96 hours; P. falciparum luciferase reporter growth, 96 h; AID 504834; 320,000 compounds, 6.9% hits; Potency, µM (titrated, usually from 28.7 µM), hits mostly inhibitors
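Readout is luminescence from an integrated firefly luciferase in P. falciparum. Red cells, 2% hematocrit and 0.05% parasitemia final, were cultured with compound through two parasite generations (96 hours) at 37 C, 5% CO2.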
Giardia FBPA inh: inhibitors of Giardia lamblia fructose-1,6-bisphosphate aldolase; purified Giardia FBPA; Potency, µM (series often up to 59.6 µM), most hits filed as inhibitors; 290,000 compounds, 0.71% hits; A8B2U2; note: nearly all actives have a fitted effect of over 55% in size
Target sequence (A8B2U2 whole entry, looked up): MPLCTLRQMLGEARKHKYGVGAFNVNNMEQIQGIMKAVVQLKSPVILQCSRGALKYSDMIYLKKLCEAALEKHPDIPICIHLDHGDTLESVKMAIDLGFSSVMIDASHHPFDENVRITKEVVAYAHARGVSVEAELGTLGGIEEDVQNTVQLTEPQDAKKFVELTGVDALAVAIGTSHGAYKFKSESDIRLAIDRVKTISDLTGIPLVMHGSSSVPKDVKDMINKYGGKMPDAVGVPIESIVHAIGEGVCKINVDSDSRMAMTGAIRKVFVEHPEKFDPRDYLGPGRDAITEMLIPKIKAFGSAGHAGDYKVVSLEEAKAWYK
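Giardia FBPA (40 nM reagent) was preincubated 10 min at RT with compound (up to 57.5 uM final), then substrate plus GAPDH/TPI/NAD/arsenate coupling system with diaphorase/resazurin was added; resorufin fluorescence (525/598 nm) was read after 20 min.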
Pf growth 48h: inhibits P. falciparum growth in the first generation, 48 h | P. falciparum luciferase growth in erythrocytes, 48 h | Potency, µM (highest dose often 28.7 µM), actives largely listed as inhibitors | 310,000 compounds, 5.9% hits | AID 504832
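First compound was added to culture medium, then infected red cells at 0.1% parasitemia and 2% hematocrit (final). After incubation at 37 C under 5% CO2, luciferase detection reagent was dispensed and light output recorded.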
Cycloheximide cs: counter-screen hit for Shiga toxin inhibitors, cycloheximide; 300,000 compounds, 12% hits; cell reporter, cycloheximide protein synthesis inhibition counterscreen; max response, %; AID 2314; in the data active = max response mostly above about 13%, no sharp cut-off; inactive = mostly below about 14%; note: read at 38.3 µM for the half of the compounds with a filed dose
Shiga inhibitor: blocks Shiga toxin action in Vero cells; Vero cells, Shiga toxin protein synthesis inhibition reporter; inhibition, % at 38.7 µM; 290,000 compounds, 9.2% hits; AID 2315; in the data active = inhibition mostly above about 28%, no sharp cut-off; inactive = mostly below about 43%
NS1 function inh: inhibitors of influenza NS1 protein function; AID 2326; Potency, µM (doses to about 46.1 µM); 270,000 compounds, 0.4% hits; calls by dose curve; note: actives are rising curves; nearly all actives have a fitted effect of over 50% in size
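Recovery from NS1-induced slow growth read by OD600 in budding yeast switched to galactose assay medium (pH 6.0, -URA) at 1:100 dilution. Compound 23 nl per well; the matching strain lacking NS1 serves as control.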
Each line names hits and unclear results; the compound was inactive in the other large screens. Only some compounds are listed: those with a hit (about 21% of all), similar ones and a draw of the others. Unless noted, calls come from the whole dose curve; as a rule, active = well fitted curve in the direction sought with a large enough effect; inconclusive = small, poorly fitted or top-dose-only effect, or another doubt; inactive = no such curve, though single readings can be large; an effect the other way counts as inactive or inconclusive.

Cc1cc(C)nc(SCC(=O)Nc2ccc(S(=O)(=O)Nc3ncccn3)cc2)n1	Pf growth 48h inconclusive, Cycloheximide cs 35, Shiga inhibitor 75
CC(C)Cc1nnc(NC(=O)CCC(=O)NC2CCCC2)s1	Pf growth 96h inconclusive, Pf growth 48h inconclusive (no result: Giardia FBPA inh)
COc1ccc(OC)c(/C=N/N2CCN(c3ccc(Cl)cc3)CC2)c1	none
COc1ccc(NS(=O)(=O)c2cc(NC(=O)c3cnc(C)cn3)ccc2N2CCCCC2)cc1	Pf growth 96h inconclusive, Pf growth 48h 12µM
O=C(Nc1ccccc1F)C(=O)Nc1cccc2ccccc12	Pf growth 96h inconclusive, Cycloheximide cs 28 (no result: Shiga inhibitor)
CCN1CCN(C(=O)CN(CC)S(=O)(=O)c2ccc3ccccc3c2)CC1	Pf growth 96h inconclusive
COc1ccc(-n2nc(C(C)=O)c(=O)[nH]c2=O)cc1	none
CC1CN(C(=O)NCc2ccccc2)c2cc(Cl)ccc2O1 (configuration not stated)	Pf growth 96h 2.6µM
CCc1ccccc1Nc1nc(-c2cccnc2)cs1	Pf growth 96h 9.3µM, Pf growth 48h 12µM, Cycloheximide cs 19
CCOC(=O)[C@H](Cc1ccc(O)cc1)NC(=O)c1ccccc1	none (no result: Pf growth 96h, Pf growth 48h, NS1 function inh)
Cc1cc(NC(=O)Nc2ccc(Cl)c(Cl)c2)n(-c2ccccc2)n1	none
CC(C)OP(C)(=O)CN1CCN(CP(C)(=O)OC(C)C)CC1 (configuration not stated)	Pf growth 96h 0.52µM
Cc1ccc(OCCCCNC(C)c2ccccc2)c(C)c1 (configuration not stated)	Pf growth 96h inconclusive, Giardia FBPA inh inconclusive, Pf growth 48h inconclusive (no result: Shiga inhibitor)
COc1ccccc1/C=N/NC(=O)CN(C1=NS(=O)(=O)c2ccccc21)c1ccccc1	Pf growth 96h 0.15µM
O=C1CS/C(=N\N=C\c2ccccc2Cl)N1CC1CC1	none
Cc1c(NC(=O)c2nn(CC(C)C)c(=O)c3ccccc23)c(=O)n(-c2ccccc2)n1C	Pf growth 96h inconclusive (no result: Giardia FBPA inh, Cycloheximide cs, Shiga inhibitor, NS1 function inh)
CC(C)(C)c1ccc(-n2ncc3c2CCCC3NC(=O)c2csnn2)cc1 (configuration not stated)	Pf growth 48h inconclusive
CCn1c(SCC(=O)N2CCCCCC2)nc2ccccc2c1=O	Pf growth 96h inconclusive, Pf growth 48h inconclusive
COc1ccc(S(=O)(=O)N2CCNC(=O)C2)cc1Br	none
O=C(O)c1ccc(NC2=C(N3CCOCC3)C(=O)c3ccccc3C2=O)cc1	Giardia FBPA inh inconclusive
Cc1ccc(NC(=O)N2CCCc3ccccc32)cc1	Cycloheximide cs 31, Shiga inhibitor 86
O=C(c1ccco1)N1CCC[C@@]2(CCN(c3ncccn3)C2)C1	none (no result: Pf growth 96h, Pf growth 48h, Cycloheximide cs, Shiga inhibitor, NS1 function inh)
CC1Cc2cc(/C(O)=C3/C(=O)C(=O)N(CC4CCCO4)C3c3ccco3)ccc2O1 (configuration not stated)	Cycloheximide cs 41.3, Shiga inhibitor 74.3 (no result: Pf growth 96h)
CCOc1cc(CC(=O)N[C@@H](CC(C)C)c2ccccc2N2CCCCC2)ccc1C(=O)O	Giardia FBPA inh inconclusive (no result: NS1 function inh)
O=C(CCN1C(=O)/C(=C\C=C\c2ccccc2)SC1=S)Nc1ccc(C(=O)O)cc1	Cycloheximide cs 15 (no result: Giardia FBPA inh)
O=C(CSc1nc2ccccc2c(=O)n1Cc1ccco1)N1CCCCCC1	Pf growth 48h 5.22µM, Cycloheximide cs 16.6
Cc1ccc(C(=O)CSc2nnc3n2CCCCC3)s1	none (no result: Giardia FBPA inh, Cycloheximide cs, Shiga inhibitor, NS1 function inh)
COc1ccc(CCC(C)N2CCC(Oc3ccc(C(=O)N4CCCC4)cc3)CC2)cc1 (configuration not stated)	Pf growth 96h inconclusive, Pf growth 48h 12µM, NS1 function inh inconclusive (no result: Giardia FBPA inh)
O=C(Oc1cccc([N+](=O)[O-])c1)C1CCN(C(=O)c2ccc(F)cc2)CC1	none (no result: Giardia FBPA inh)
Cc1ccc(SCC(=O)Nc2ccc(S(=O)(=O)Nc3ncccn3)cc2)cc1	none
O=C(COC(=O)c1ccccc1SCC(=O)N1CCCC1)Nc1ccccc1	Pf growth 96h inconclusive, Cycloheximide cs 17.4 (no result: Giardia FBPA inh)
CCc1ccc(S(=O)(=O)Nc2c(C)nc3nc[nH]n3c2=O)cc1	none
O=C(c1ccccc1)N1N=C(C(F)(F)F)CC1(O)c1ccccc1 (configuration not stated)	none (no result: Shiga inhibitor)
Cc1ccc(S(=O)(=O)N2CCN(c3nc(C)c4c(c3C#N)CC(C)(C)OC4)CC2)cc1	Pf growth 48h 6.57µM
COc1ccc(O)c(/C=N/N2CCOCC2)c1	Cycloheximide cs 41, Shiga inhibitor 99
CCCn1c(SCC(=O)c2cc(C)n(C3CC3)c2C)n[nH]c1=O	none (no result: Giardia FBPA inh, Cycloheximide cs, Shiga inhibitor, NS1 function inh)
CC(=O)N[C@@H](Cc1ccc(O)cc1)CN1C(N)=NC[C@@H]1CC(C)C	none
CC(/C=C1\SC(=O)N(CC(=O)Nc2ccc(O)cc2)C1=O)=C\c1ccccc1	Shiga inhibitor 40, NS1 function inh inconclusive
CCCOP(=O)(OCCC)C(Nc1cccc(C(F)(F)F)c1)c1ccc(C)cc1 (configuration not stated)	Pf growth 96h 12µM, Pf growth 48h inconclusive
CN1C(=O)c2ccc(C(=O)NCc3ccco3)cc2C1=O	none (no result: Giardia FBPA inh)
